Rows were chosen to be rich in hits. Some 1.2% of all compounds tested hit in one or more screens of this group.
Luc counter: Counterscreen for Luciferase (Kinase-Glo TM) Inhibition; Luciferin 4-monooxygenase (Photuris pensylvanica), Q27757; Kinase-Glo luciferase, ATP luminescence, 8 min; Potency, µM (top dose mostly 38.3 µM), inactives show top-dose activity change, negative = inhibition, usual class: inhibitors; hit rate 0.28% among 200,000; active = well fitted inhibition curve with a large enough effect; inconclusive = small, poorly fitted or top-dose-only effect; also: potency is read from the fitted curve at half-maximal effect; nearly all actives have a fitted effect of over 60% in size
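Compounds were added to a substrate mix at pH 7.2 (50 mM imidazole, 10 uM ATP, within the enzyme's linear range), followed by Kinase-Glo detection reagent; luminescence was measured after 8 minutes at ambient temperature.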
KCNH2 3.1 block: qHTS for Inhibitors of KCHN2 3.1: Mutant qHTS; Potassium voltage-gated channel subfamily H member 2, brain isoform KCNH2 3.1 (human); U2OS KCNH2 3.1, thallium flux FluxOr; hits give low values; activity change, % (tested at about 1.8 µM); hit rate 0.95% among 340,000;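 active = maximum activity change below -70%; inconclusive = maximum activity change from -70% to -50%; inactive = maximum activity change above -50%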;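 also: thallium influx rate constant from kinetic fluorescence after stimulation buffer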
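Measured as rate of thallium-driven FluxOr signal in transduced U2OS cells carrying the 3.1 channel, read kinetically for 2 min upon stimulation; values are rate constants scaled to DMSO control wells.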
hERG WT inh: qHTS for Inhibitors of KCHN2 3.1: Wildtype qHTS | U2OS, BacMam KCNH2, thallium flux FluxOr; hits give low values | activity change, % at 1.84 µM | hit rate 0.37% among 340,000;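 active = maximum activity change below -70%; inconclusive = maximum activity change between -70% and -50%; inactive = maximum activity change above -50%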
Target sequence (Q12809 whole entry, looked up): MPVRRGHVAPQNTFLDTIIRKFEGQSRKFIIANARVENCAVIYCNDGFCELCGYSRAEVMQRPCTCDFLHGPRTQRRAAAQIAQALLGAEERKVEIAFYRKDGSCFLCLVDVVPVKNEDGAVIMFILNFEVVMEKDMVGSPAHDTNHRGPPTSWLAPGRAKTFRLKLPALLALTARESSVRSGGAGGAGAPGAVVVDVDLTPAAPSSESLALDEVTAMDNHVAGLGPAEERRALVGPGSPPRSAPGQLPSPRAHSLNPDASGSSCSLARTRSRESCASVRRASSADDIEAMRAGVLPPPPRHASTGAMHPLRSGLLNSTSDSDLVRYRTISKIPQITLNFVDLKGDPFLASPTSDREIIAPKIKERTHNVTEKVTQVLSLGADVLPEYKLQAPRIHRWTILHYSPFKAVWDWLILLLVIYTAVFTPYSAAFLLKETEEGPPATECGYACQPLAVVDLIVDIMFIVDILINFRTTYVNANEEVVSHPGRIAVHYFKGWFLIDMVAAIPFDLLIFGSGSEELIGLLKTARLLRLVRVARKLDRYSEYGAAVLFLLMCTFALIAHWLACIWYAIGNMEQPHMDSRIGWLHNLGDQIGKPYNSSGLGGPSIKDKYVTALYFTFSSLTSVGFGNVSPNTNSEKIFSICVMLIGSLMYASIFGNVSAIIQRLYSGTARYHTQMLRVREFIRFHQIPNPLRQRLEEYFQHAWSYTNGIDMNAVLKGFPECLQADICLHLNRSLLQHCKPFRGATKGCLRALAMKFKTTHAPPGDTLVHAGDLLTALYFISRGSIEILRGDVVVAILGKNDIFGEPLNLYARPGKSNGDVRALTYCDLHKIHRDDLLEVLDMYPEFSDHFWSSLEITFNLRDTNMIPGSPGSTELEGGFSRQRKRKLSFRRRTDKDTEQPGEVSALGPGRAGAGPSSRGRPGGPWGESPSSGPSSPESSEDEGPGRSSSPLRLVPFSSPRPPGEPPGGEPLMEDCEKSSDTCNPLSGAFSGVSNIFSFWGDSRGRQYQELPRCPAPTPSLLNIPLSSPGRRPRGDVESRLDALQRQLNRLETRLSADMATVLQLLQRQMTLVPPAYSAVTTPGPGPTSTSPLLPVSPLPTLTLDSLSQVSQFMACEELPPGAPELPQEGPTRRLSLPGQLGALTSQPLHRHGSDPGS
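U2OS cells were transduced with wild-type KCNH2 virus (2.03 x 10^8 / mL) for 4 h at room temperature, then cultured overnight at 37 C. Thallium flux was read with FluxOr dye. Rate constants were normalized to DMSO controls.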
* hit, by the source's call; ? = inconclusive; / = no result given. % is scaled to controls: 0 for no effect and ±100 for the full control effect.

SMILES	Luc counter	KCNH2 3.1 block	hERG WT inh
OC(COC(c1ccc(F)cc1)c1ccc(F)cc1)CN1CCCC1 (configuration not stated)	/	-83.1*	-22.0
C[C@@H](C(=O)NC1CCN(Cc2ccccc2)CC1)N1C(=O)N2CCc3c([nH]c4ccccc34)[C@@]2(C)C1=O	/	-40.8	-41.0
CCN(C(=O)c1ccc2c(c1)OCO2)C1CCS(=O)(=O)C1 (configuration not stated)	/	-6.4	-0.9
COc1ccc(-c2cc(C(=O)O)c3ccccc3n2)c(OC)c1	3.5%	-23.1	3.8
CN1CCN(NC(=O)c2cccc(C(F)(F)F)c2)CC1	/	2.8	-2.7
CCCCN(CCCC)/C(N)=N/c1nc(C)cc(C)n1	-0.1%	-10.1	17.5
COc1ccc(-c2oc(NC(=O)c3ccc(C)cc3)c(C#N)c2-c2ccc(OC)cc2)cc1	-1.7%	-7.0	0.7
CC1(C)CC(O)CC(C)(C)N1CC(O)COCc1ccccc1 (configuration not stated)	/	-81.3*	3.5
O=C(NCCc1ccc(OC(F)F)cc1)C1CC(=O)N(c2ccc3c(c2)OCCO3)C1 (configuration not stated)	/	-37.1	-3.1
COc1ccc(NC(=O)CSc2nc(=O)n(CCN3CCOCC3)c3c2CCC3)c(OC)c1	/	-3.2	-5.5
CN(C(=S)Nc1ccccc1F)C1(c2ccccc2Cl)CCCCC1=O (configuration not stated)	0.8%	-6.3	5.5
COc1ccc([C@H]2/C=C\CN(C(=O)[C@H](Cc3ccccc3)NC(=O)OCC3c4ccccc4-c4ccccc43)CC(=O)N2Cc2ccc(F)cc2)cc1	/	-9.3	12.8
CNC1(C)[C@H]2CC[C@H](C2)C1(C)C (some centres not stated)	/	23.0	-3.1
COc1ccc(CNCCC(c2ccc(F)cc2)c2ccc(OC)cc2)cc1 (configuration not stated)	-1.0%	-87.3*	-132.5*
CC(C)Oc1ccc(C(=O)Nc2cccc(S(=O)(=O)N3CCCC3)c2)cc1	/	-125.3*	14.6
COc1ccc(C(CCNC(C)c2ccccc2)c2ccc(F)cc2)cc1 (configuration not stated)	0.6%	-2.4	-75.7*
Cc1cc2cc(CN(Cc3ccc4c(c3)OCO4)C(=O)c3cnccn3)c3nnnn3c2cc1C	-2.3%	-3.9	-7.0
N#Cc1ccc(OCc2nnc(SCC(=O)N3CCCc4ccccc43)n2-c2ccccc2)cc1	-0.4%	-14.1	-12.6
CSc1ccc(CN(C)Cc2nc3cc(C(F)(F)F)ccc3c(=O)[nH]2)cc1	1.5%	-16.3	10.2
Cn1cc(S(=O)(=O)NCc2ccc(F)cc2)c(=O)n(C)c1=O	/	-0.8	-1.6
c1ccc(OCCOCCN2CCN(C(c3ccccc3)c3ccccc3)CC2)cc1	2.3%	-86.4*	-78.2*
COCC1CCN(C(=O)c2ccc3oc(Cc4ccc(Cl)cc4)nc3c2)C1 (configuration not stated)	/	-4.3	1.3
CN1CC(=O)N(CC(=O)Nc2cccc(S(=O)(=O)N3CCOCC3)c2)C1=O	-0.2%	-15.9	0.9
N=c1c(C(=O)NC2CCCC2)cc2c(=O)n3ccccc3nc2n1CC1CCCO1 (configuration not stated)	/	-37.7	-21.5
O=c1c2ccccc2cnn1-c1nc2ccccc2[nH]1	2µM*	7.4	4.8
SMILES	Luc counter	KCNH2 3.1 block	hERG WT inh
O=C(COC(=O)CNC(=O)c1ccccc1)NC1CCCC1	/	-2.9	-6.4
CCOC(=O)C1CCN(C(=O)CCc2nc3sc4c(c3c(=O)[nH]2)CCCC4)CC1	/	9.5	4.6
CC(=O)c1ccc(NC(=O)c2ccc3c(=O)n4c(nc3c2)CCCCC4)cc1	/	4.4	-7.3
CC(Oc1cccc(Br)c1)C(=O)NNC(=O)CCS(=O)(=O)c1ccccc1 (configuration not stated)	/	-102.1*	-6.3
COC(=O)c1[nH]c2cc(OC)ccc2c1NC(=O)CCN1CCN(c2cccc(C)c2C)CC1	/	-90.6*	6.1
O=C(/C=C/c1ccc(Cl)cc1)N1CCN(c2ccc(Cl)cc2[N+](=O)[O-])CC1	-3.6%	-96.2*	-133.3*
COc1ccc(S(=O)(=O)N2CCN(CC(=O)Nc3cc(Cl)ccc3Cl)CC2)cc1	/	-85.1*	0.9
CC(C)(C)c1ccc(OCc2ccc(C(=O)N/N=C/c3ccc([N+](=O)[O-])cc3)o2)cc1	-5.2%	-80.0*	-2.9
COc1ccc(OCc2nnc(SCC(=O)N3CCCc4ccccc43)n2-c2ccc(C)cc2)cc1	-1.5%	-82.9*	7.0
CCOc1cc(/C=C(\C#N)C(=O)NCC2CCCO2)ccc1OCC(N)=O (configuration not stated)	-2.8%	-184.8*	-136.1*
CCCCCCCN1C2=NCCCN2c2ccccc21	2.0%	-80.2*	-13.8
COc1ccccc1N1CCN(CCCn2c(=S)[nH]c3ccccc3c2=O)CC1	/	-27.7	39.3
COc1ccc(N2CCN(CCCn3c(=S)[nH]c4ccccc4c3=O)CC2)cc1	/	-79.6*	-118.0*
COc1ccc(NC(=O)Nc2c[nH]c(=O)[nH]c2=O)cc1OC	/	0.6	-4.4
CC(OC(=O)C1CC1)C(=O)Nc1cccc(S(=O)(=O)N2CCOCC2)c1 (configuration not stated)	/	-133.7*	12.3
CCCN(CCC)CCCNC(=O)C1CCC(CNS(=O)(=O)c2cccc3nsnc23)CC1 (configuration not stated)	/	-7.3	27.9
COc1ccc2nc(SCC(=O)N3CCCCC3)c(C#N)cc2c1	-1.0%	2.4	-11.6
C[C@@]12C(=O)N(CC3CC3)CC(=O)N1[C@H](/C=C/c1ccccc1)[C@@H]1C(=O)N(c3ccccc3)C(=O)[C@@H]12	/	7.8	-3.2
CCCN(CCC)C(=O)c1ccc2c(c1)N(CC)C(=O)c1ccccc1S2(=O)=O	/	-1.5	-8.4
Cc1cccc(/C=C\c2ccccc2)n1	11.2µM*	/	/
COc1cc(/C=C2\C(=N)N3N=C(S(C)(=O)=O)SC3=NC2=O)ccc1OS(=O)(=O)c1ccc(C)cc1	/	-8.9	0.8
O=C(Nc1ncc([N+](=O)[O-])s1)c1cccs1	/	-6.6	3.7
CCCn1c(=O)[nH]c2nc(-c3ccc(S(=O)(=O)O)cc3)[nH]c2c1=O	0.7%	/	/
C[C@@H](C1[C@@H](O)CC2C3C=CC4C[C@@H](O)CC[C@]4(C)[C@H]3CC[C@@]21C)[C@@H]1CCCCN1 (some centres not stated)	-2.0%	/	/
C[C@H](CO)N1C[C@H](C)[C@@H](CN(C)S(=O)(=O)c2cccs2)Oc2ccc(NC(=O)NC3CCCCC3)cc2C1=O	/	-18.4	24.7
SMILES	Luc counter	KCNH2 3.1 block	hERG WT inh
Cc1ccccc1N1CCN(C2CCCN(C(=O)c3snnc3C)C2)CC1 (configuration not stated)	/	/	-6.2
CC(C)(C)c1ccc(OCc2ccc(C(=O)NN)o2)cc1	/	6.8	-12.6
Cc1ccc(Sc2ccc(CN3CCCC3)cc2[N+](=O)[O-])cc1	5.3%	-92.5*	17.2
COc1ccc(C(OCC(O)CNC(C)c2ccccc2)c2ccc(OC)cc2)cc1 (configuration not stated)	/	-76.3*	-13.6
Cc1ccc(N2CC(C(=O)NCCS(=O)(=O)N3CCN(c4ccccc4F)CC3)CC2=O)cc1 (configuration not stated)	/	4.6	1.3
NC(=O)NC(=O)CN1C(=O)NC2(CCOc3ccccc32)C1=O (configuration not stated)	/	-2.2	4.8
O=C(/C=C/c1ccc(Cl)cc1Cl)NC(=S)Nc1ccc(CN2CCOCC2)cc1	4.2%	6.1	0.4
COc1ccc(/C=C/C(=O)OCC(=O)Nc2cc3oc4ccccc4c3cc2OC)cc1	-0.3%	/	/
COc1ccc(C(=O)Nc2cccc(C)n2)cc1S(=O)(=O)N1CCCc2ccccc21	/	-5.4	-6.3
CCOc1ccccc1NC(=O)C1CCCC1	/	3.0	-83.7*
COc1cccc(CN(C)C(=O)c2ccc(S(=O)(=O)Nc3ccccc3C)cc2)c1OC	/	11.1	2.0
Cc1noc(C)c1S(=O)(=O)Nc1ccc(C(C)C)cc1	/	-5.9	-13.6

High-throughput results deposited in PubChem BioAssay by National Center for Advancing Translational Sciences (NCATS).
